# Tau FP inhib – blocks human tau fibril formation measured by polarization; Potency, µM (titrated, usually from 57.7 µM), for the others: top-dose activity, negative = inhibition, usual class: inhibitors; K18 P301L tau heparin fibrillization, Alexa594 FP, 6 h; hit rate 0.39% among 280,000; P10636; also: nearly all actives have a fitted effect of over 55% in size
# Target sequence (P10636 561-689 P618L limits assumed): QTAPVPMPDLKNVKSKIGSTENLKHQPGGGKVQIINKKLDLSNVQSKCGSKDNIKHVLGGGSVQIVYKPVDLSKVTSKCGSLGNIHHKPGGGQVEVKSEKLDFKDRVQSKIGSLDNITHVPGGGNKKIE
#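 Human tau K18 […] P301L fragment, 15 uM unlabeled plus 0.24 uM Alexa 594-labeled tau (final), with compound and 20 uM heparin in 100 mM sodium acetate pH 7; 6 hr at 37 C, then Alexa 594 FP read.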
# ALDH1A1 block – inhibitors of human aldehyde dehydrogenase 1A1; Potency, µM (doses to about 75.3 µM), inactives show at the highest dose activity, negative = inhibition, most hits filed as inhibitors; P00352; hit rate 7.3% among 220,000; Purified ALDH1A1, NADH fluorescence, propionaldehyde substrate; active = well fitted inhibition curve with a large enough effect, not every such curve was filed as active; inconclusive = small, poorly fitted or top-dose-only effect, or another doubt; inactive = no such curve, though single readings can be large or run the other way;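 also: plate controls were no enzyme wells and a reference inhibitor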
# NPSR antagonist – blocks cAMP signaling of the human neuropeptide S receptor. hit rate 1% among 220,000. Q6W5P4. CHO-NPSR cells, cAMP TR-FRET, antagonist mode. Potency, µM (top dose mostly 38.3 µM), inactives show at the top dose activity change, negative = inhibition, actives largely listed as inhibitors; also: nearly all actives have a fitted effect of over 50% in size
# Tau fluor counter – counter-screen for tau fibril formation inhibitors. tau K18 P301L Alexa594 fluorescence, heparin fibrillization. Potency, µM (highest dose often 57.7 µM), without a hit: top-dose activity change, negative = decrease. hit rate 0.93% among 280,000; also: nearly all actives have a fitted effect of over 55% in size
#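 Human tau K18 P301L (15 uM unlabeled, 0.24 uM Alexa 594-labeled) in 100 mM sodium acetate pH 7 with 20 uM heparin, 6 hr at 37 C. ThT 30 uM added, 1 hr ambient; Alexa 594 FP and total fluorescence read at 555/632 nm.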
# HPGD inh – HPGD (human) dehydrogenase inhibition; P15428; purified HPGD, NADH fluorescence kinetic, PGE2 substrate; Potency, µM, inactives show at the highest dose activity change, negative = inhibition, hits mostly inhibitors; hit rate 4.3% among 150,000; active = well fitted inhibition curve with a large enough effect, not every such curve was filed as active; inconclusive = small, poorly fitted or top-dose-only effect, or another doubt; inactive = no such curve, though single readings can be large or run the other way
# Target sequence (P15428 whole entry, looked up): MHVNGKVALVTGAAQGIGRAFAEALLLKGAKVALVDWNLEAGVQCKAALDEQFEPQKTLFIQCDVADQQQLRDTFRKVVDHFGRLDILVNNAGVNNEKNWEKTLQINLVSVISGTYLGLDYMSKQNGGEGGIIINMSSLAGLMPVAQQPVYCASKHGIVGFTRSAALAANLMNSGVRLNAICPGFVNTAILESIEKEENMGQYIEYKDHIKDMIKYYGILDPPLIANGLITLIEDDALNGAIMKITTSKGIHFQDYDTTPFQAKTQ
#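 20 nM HPGD preincubated 15 min at room temperature with compound in 50 mM Tris-HCl pH 8, 0.01% Tween 20. Started with 1 mM NAD+ and 30 uM prostaglandin E2; NADH fluorescence (360/450 nm) read 5 times over 30-s intervals, last minus first.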
# Tau fibril ThT – blocks human tau fibril formation measured by thioflavin T | P10636 | recombinant tau K18 P301L (four-repeat tau fragment), heparin-induced fibrillization, ThT fluorescence | Potency, µM (doses to about 57.4 µM), without a hit: at the top dose activity, negative = inhibition, usual class: inhibitors | hit rate 2.1% among 270,000; also: nearly all actives have a fitted effect of over 55% in size
#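 In this qHTS, human K18 P301L tau is incubated with compound and heparin for 6 hr at 37 C, and Thioflavin T fluorescence then reports fibril load.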
# * = called active by the depositor; ? = inconclusive; . = no result shown; ! = not confirmed by another sample; [ ] = another dose, or the depositor's remark. Sampled rows, rich in hits. Any-hit rate of the full collection: about 9.5%. Unless noted, calls follow the shape of the dose curve; as a rule, active = well fitted curve in the direction sought with a large enough effect; inconclusive = small, poorly fitted or top-dose-only effect, or another doubt; inactive = no such curve, though single readings can be large; an effect the other way counts as inactive or inconclusive. Unless noted, % is scaled to controls: 0 for no effect and ±100 for the full control effect; potency is read from the fitted curve at half-maximal effect.
SMILES,Tau FP inhib,ALDH1A1 block,NPSR antagonist,Tau fluor counter,HPGD inh,Tau fibril ThT
COc1cc(NC(=S)NCc2ccco2)cc(OC)c1OC,12%,?,22%,6%,16µM*,11%
CC[C@H](C)[C@H](NC(N)=O)C(=O)Nc1ccc2c(c1)OCO2,0%,-1%,12%,-3%,.,-6%
CC1=[N+](C)c2ccc3ccccc3c2C1(C)C,1%,-8%,17%,?,-17%,14µM*
COc1cccc(CNc2ccc3c(c2)CCC3)c1,6%,13µM*,18%[46.1 µM],-13%,-23%,?
Cn1cccc1/C=C1\SC(=Nc2ccc(O)cc2)NC1=O,1%,.,4%,?,.,4.5µM*
CC(=O)C1=C(C)OC(N)=C(C#N)C1c1cccc2ccccc12 (stereo unspecified),?,.,16%,-26%,.,?
COC(=O)c1scc(C#N)c1N/N=C(\C#N)S(=O)(=O)c1ccc(Cl)cc1,-7%,.,10µM*,-8%,.,.
Cc1ccc(S(=O)(=O)NCCC(=O)Nc2nnc(C3CC3)s2)cc1C,3%,18µM*,-14%[46.1 µM],-7%,-9%,-15%
CN(CCO)c1cc(N2CCCCC2)c2nonc2c1[N+](=O)[O-],4%,16µM*,-10%,-7%,.,?
CCOC(=O)Cc1csc(NC(=S)NC(=O)c2ccc(C)cc2)n1,?,40µM*,?,?,.,-9%
COc1ccc(OC)c(Nc2ncnc3c2nc2n3CCCC2)c1,-2%,.,.,9%,.,10%
COc1ccc(CNC(=O)c2cnn3c(C(F)F)cc(C)nc23)cc1OC,-3%,16%,-5%[46.1 µM],4%,-14%,-4%
COc1ccc(OC2C=CC(c3ccccc3)OC2CO)c(C(C)=O)c1 (stereo unspecified),-12%[11.6 µM],-3%[13.5 µM],.,-12%[11.6 µM],.,-14%[11.5 µM]
CCOc1cc(N2CCOCC2)c(OCC)cc1NC(=O)Cc1ccc(OC)c(OC)c1,6%,-4%,-23%[46.1 µM],-14%,-5%,-17%
O=C(/C=C/c1ccccc1)c1cc(Br)ccc(=O)c1O,?,7.1µM*,?,?,20µM*,14µM*
CC1=Nn2c(nc3sc4c(c3c2=O)CCCC4)SC1,4%,1%,15%,2%,?,10%
O=C(O)CCCC(=O)Nc1ccc(C(=O)N2CCCCC2)cc1,0%,9%,-11%[46.1 µM],5%,2.2µM*,3%
CCOc1cc(CNc2ccc(N3CCCC3)cc2)cc(Cl)c1OC,7.1µM*,32µM*,-15%,?,-13%,3.5µM*
Clc1ccccc1C1=CC(c2ccco2)n2nnnc2N1 (stereo unspecified),-1%,13µM*,11%,-4%,.,-6%
O=C(COc1ccccc1F)Nc1ccc(Cl)c(-c2nc3ccccc3[nH]2)c1,?,.,.,?,.,-14%
O=C(OCCCCN1C(=O)c2ccccc2C1=O)c1n[nH]c2ccccc12,-13%,9%,-19%[46.1 µM],-28%,32µM*,-11%
CC(=O)c1cccc(NC(=O)c2cc3sc(Cl)cc3n2C)c1,-7%,.,.,-23%,.,-7%
CC(=O)NS(=O)(=O)c1ccc(NC(=O)c2ccc3c(c2)C(=O)N(CCC(C)C)C3=O)cc1,4%,?,12%,-9%,28µM*,-8%
CCC12CN3CC(C)(CN(C1)C3c1c(C)n(C)c3ccccc13)C2=O (stereo unspecified),-2%,.,.,-2%,.,1%
CCN1C(=O)/C(=C\c2cn(-c3ccccc3)nc2-c2cccnc2)SC1=S,2%,1%,-20%,1%,.,-3%
SMILES,Tau FP inhib,ALDH1A1 block,NPSR antagonist,Tau fluor counter,HPGD inh,Tau fibril ThT
C/C(=N\NC(N)=O)c1ccc(Cl)s1,-7%,.,-1%[7.67 µM],-12%,.,-13%
COc1ccccc1C1CC(=O)Oc2cc3c(cc21)OCO3 (stereo unspecified),-5%[81.3 µM],?,.,-21%[81.3 µM],-18%,?
O=C(NCc1ccccc1)c1csc2c1CCCCC2,-5%,18µM*,-15%[46.1 µM],-19%,8.9µM*,-15%
O=C(COc1ccccc1)NNc1nc2ccccc2s1,0%,.,4%,-14%,.,.
O=C(CC1Sc2ncnn2C1=O)Nc1ccc(Br)cc1 (stereo unspecified),-7%,7.9µM*,-19%[46.1 µM],-5%,16µM*,?
O=C(/C=C/c1ccc(O)c(O)c1)OC1C[C@](O)(C(=O)O)C[C@@H](O)[C@H]1O (stereo partly specified),.,24µM*!,.,.,-12%,.
O=C1c2ccccc2C(=O)N1CC#CCN1CCN(C(c2ccccc2)c2ccccc2)CC1,6%,16µM*,?,-13%,-11%,-18%
O=C(N/N=C/c1ccc[nH]1)c1ccc(COc2cccc3cccnc23)cc1,-3%,-15%,-8%,0%,.,5%
O=c1c2cc(Cl)ccc2nc(-c2ccc([N+](=O)[O-])cc2)n1O,2%,11µM*,-10%,-4%,.,?
Nc1ccccc1C(=O)/C=C\c1ccc2c(c1)OCO2,5%[11.6 µM],5%[13.5 µM],.,?,.,1.3µM*
COC(=O)c1ccc2c(=O)n(CCc3ccc(S(N)(=O)=O)cc3)c(SCC(=O)C(C)(C)C)nc2c1,?,.,.,-12%,.,1%
CCCCn1cc(S(=O)(=O)c2ccc(OC)cc2)c(=O)c2cc(F)c(N3CCOCC3)cc21,7%,.,.,-1%,.,-4%
Cc1cc(C(=O)CSc2nncs2)c(C)n1-c1ccc2c(c1)OCO2,-7%,?,-9%[46.1 µM],-25%,-23%,?
COc1ccc(CSCCc2n[nH]c(=S)n2-c2ccccc2)cc1C,13%,0%,-16%,-7%,.,-9%
CCc1ccc(C2NC(=S)NC3=C2C(=O)N(c2ccccc2OC)C(c2ccc(CC)cc2)N3)cc1 (stereo unspecified),?,?,-11%[46.1 µM],-29%,-19%,?
COc1cc(-c2nc3ccc(Cl)cn3c2Nc2ccc3c(c2)OCO3)ccc1O,11%,.,.,14µM*[quencher],.,?
Fc1cc2[nH]c(=S)[nH]c2cc1Cl,5%,32µM*,-8%,-10%,.,-9%
Cc1cc2c(n1-c1ccc(C(=O)NCCc3ccccc3)cc1)CCC(C)C2 (stereo unspecified),?,.,.,-19%,.,?
CC(C)(C)NC(=O)CSc1nc2ccc(NC(=O)CSc3nnc(N)s3)cc2s1,-5%,-2%,19%,-12%,32µM*,0%
